This note sets out measurements from a collection of fitness landscapes (doi:10.1126/science.1257360).

The labels stand for the following.
B1: PhoQ; a variant is named by its letters at X, in order, P23837 (parent)
chain: MKKLLRLFFPLSLRVRFLLATAAVVLVLSLAYGMVALIGYSVSFDKTTFRLLRGESNLFYTLAKWENNKLHVELPENIDKQSPTMTLIYDENGQLLWAQRDVPWLMKMIQPDWLKSNGFHEIEADVNDTSLLLSGDHSIQQQLQEVREDDDDAEMTHSVAVNVYPATSRMPKLTIVVVDTIPVELKSSYMVWSWFIYVLSANLLLVIPLLWVAAWWSLRPIEALAKEVRELEEHNRELLNPATTRELTSLVRNLNRLLKSERERYDKYRTTLTDLTHSLKTPLXXLQXXLRSLRSEKMSVSDAEPVMLEQISRISQQIGYYLHRASMRGGTLLSRELHPVAPLLDNLTSALNKVYQRKGVNISLDISPEISFVGEQNDFVEVMGNVLDNACKYCLEFVEISARQTDEHLYIVVEDDGPGIPLSKREVIFDRGQRVDTLRPGQGVGLAVAREITEQYEGKIVAGESMLGGARMEVIFGRQHSAPKDE

The full ranking holds about 140,000 sequences; the median of “enrichment ratio after two sorts for PhoP signalling” is about 0, and the highest 2% start at about 11. Shown is part of a subset that was picked to be rich in the highest values. Some results are limits rather than exact numbers.

In the assay the parent is B1. The experiment in a line: enrichment ratio after two sorts for PhoP signalling (ratio (wild type AVST 3.29)); higher = more functional. Conditions: with PhoP (E. coli).
As to TMFD, the enrichment ratio is at most 0.25.
For the variant AHCM, the enrichment ratio turned out to be 9.33.
The same measure for THSS: 8.94; for AKKL: at most 0.25; for YGCL: 2.74.
Regarding YHQH, the enrichment ratio was at most 0.25.
The same measure for CTMF: 25.7; for KSHN: at most 0.25.
Regarding YTMF, the enrichment ratio amounted to 5.8.
Turning to YTGF, the enrichment ratio was at most 0.25.
In the case of YTHI, the enrichment ratio was at most 0.25.
The same measure for TTGF: 17.1; for WIMF: at most 0.25; for YTHN: at most 0.25.
With LTGF, the enrichment ratio is at most 0.25.
As for NVHI, the enrichment ratio was at most 0.25.
As to TTHI, the enrichment ratio was found to be 11.5.
With TTHN, the enrichment ratio amounted to 15.7.
WRNH: the enrichment ratio was at most 0.25.
Turning to PTGD, the enrichment ratio was at most 0.25.
Then HQVK, with at most 0.25; and VNRG, with at most 0.25.
For GRVA, the enrichment ratio is at most 0.25.
In the case of FSSR, the enrichment ratio is at most 0.25.
The same measure for SFVK: at most 0.25; for IYPH: at most 0.25.
Take WNMY: the enrichment ratio was at most 0.25.
Turning to TKMF, the enrichment ratio came to 11.5.
The same measure for MEMF: 0.449.
Then PTMF, with at most 0.25; and YTMS, with at most 0.25; and TTMS, with 26.8.
For WIMS, the enrichment ratio was at most 0.25.
Consider GTYD, for which the enrichment ratio was at most 0.25.
Then SAKT, with at most 0.25.
For FGAP, the enrichment ratio was at most 0.25.
Consider FCVG, for which the enrichment ratio is at most 0.25.
On to RGTF, for which the enrichment ratio was at most 0.25.
For the variant VHSV, the enrichment ratio was at most 0.25.
In the case of WISV, the enrichment ratio is at most 0.25.
ADSV: the enrichment ratio was 4.14.
Take TISV: the enrichment ratio came out at 12.8.
On to RISV, for which the enrichment ratio was at most 0.25.
Regarding AISV, the enrichment ratio came to 15.9.
Take IHWP: the enrichment ratio was at most 0.25.
In the case of WMPW, the enrichment ratio was at most 0.25.
Turning to DDPW, the enrichment ratio is at most 0.25.
As for WIPR, the enrichment ratio is at most 0.25.
In the case of GRSL, the enrichment ratio was at most 0.25.
Turning to TCMA, the enrichment ratio is 15.5.
Consider TCMH, for which the enrichment ratio came to 15.1.
For TCWV, the enrichment ratio worked out at 2.38.
On to KCMH, for which the enrichment ratio is at most 0.25.
For the variant TCMV, the enrichment ratio came to 14.6.
Turning to HCMH, the enrichment ratio is at most 0.25.
Then TCIV, with at most 0.25; and TCMD, with at most 0.25.
Then FCMA, with 5.8; and TCMS, with 10.9.
KCMA: the enrichment ratio was at most 0.25.
For the variant TCMI, the enrichment ratio amounted to 15.
Regarding FRCS, the enrichment ratio is at most 0.25.
Then HLCG, with at most 0.25; and TQVV, with 4.23.
As to LDFE, the enrichment ratio was at most 0.25.
The same measure for SIYM: 0.397; for FWIR: at most 0.25.
In the case of LPTL, the enrichment ratio was at most 0.25.
AFEF: the enrichment ratio is at most 0.25.
Turning to SVVF, the enrichment ratio was at most 0.25.
FPHE: the enrichment ratio was at most 0.25.
Consider TCNV, for which the enrichment ratio turned out to be 16.2.
For KSNV, the enrichment ratio is at most 0.25.
Consider TCTG, for which the enrichment ratio was 20.
Consider TCMF, for which the enrichment ratio is 26.2.
As to TCIG, the enrichment ratio was at most 0.25.
Consider KCNV, for which the enrichment ratio is at most 0.25.
With FCMF, the enrichment ratio amounted to 0.805.
The same measure for TCVG: at most 0.25; for TYMF: at most 0.25.
Turning to VCTG, the enrichment ratio came to 0.404.
With TCMG, the enrichment ratio was determined as 11.4.
As to KCTG, the enrichment ratio was at most 0.25.
As for IPQW, the enrichment ratio was at most 0.25.
With TEEP, the enrichment ratio was at most 0.25.
As for KVAI, the enrichment ratio is at most 0.25.
Turning to VSKE, the enrichment ratio is at most 0.25.
The same measure for LVPE: at most 0.25; for KFTM: at most 0.25; for VECA: 3.45.
Consider FAFY, for which the enrichment ratio was at most 0.25.
In the case of SNSG, the enrichment ratio was found to be 10.7.
Consider GRCQ, for which the enrichment ratio was at most 0.25.
For DDFY, the enrichment ratio is at most 0.25.
TGSW: the enrichment ratio was at most 0.25.
Take RFSN: the enrichment ratio was 0.949.
In the case of TCGG, the enrichment ratio was 21.5.
The same measure for TCVC: at most 0.25.
TCHP: the enrichment ratio was at most 0.25.
With TCHQ, the enrichment ratio was 23.4.
Consider TCFK, for which the enrichment ratio is at most 0.25.
Consider TCWG, for which the enrichment ratio is at most 0.25.
With WFIY, the enrichment ratio is at most 0.25.
The same measure for HKKD: at most 0.25; for VKAH: at most 0.25; for AFQW: at most 0.25.
The same measure for SKGM: at most 0.25; for HKSM: at most 0.25.
For SKIM, the enrichment ratio came to 20.9.
For the variant SKRC, the enrichment ratio was at most 0.25.
For SKSM, the enrichment ratio was 14.
The same measure for SKSF: at most 0.25.
Regarding SKSK, the enrichment ratio was at most 0.25.
The same measure for SKRM: at most 0.25.
Consider SKFC, for which the enrichment ratio was at most 0.25.
As to SKIC, the enrichment ratio is 30.5.
In the case of SKAM, the enrichment ratio was found to be 28.
Then SKPM, with at most 0.25; and AFGE, with at most 0.25; and KDQH, with at most 0.25.
With EESA, the enrichment ratio is at most 0.25.
For NRWG, the enrichment ratio is at most 0.25.
FGTG: the enrichment ratio is at most 0.25.
Then MKMF, with at most 0.25.
Then TNYM, with 1.85; and AVGW, with 12.2; and AGGW, with 0.253.
As for AHGW, the enrichment ratio was at most 0.25.
For AIGW, the enrichment ratio is 11.4.
On to AVGD, for which the enrichment ratio was at most 0.25.
The same measure for ANHW: at most 0.25.
Regarding VHGW, the enrichment ratio is at most 0.25.
Then NVGW, with at most 0.25.
For ANGW, the enrichment ratio turned out to be 11.4.
For the variant RGVW, the enrichment ratio was at most 0.25.
GKNA: the enrichment ratio was at most 0.25.
For CIQI, the enrichment ratio was at most 0.25.
Then VWKV, with at most 0.25; and QAIG, with at most 0.25; and WRVK, with at most 0.25.
In the case of MGMG, the enrichment ratio is 42.5.
With MGMW, the enrichment ratio is at most 0.25.
The same measure for MGMY: at most 0.25; for MGTG: at most 0.25.
As to MGWG, the enrichment ratio came out at 0.67.
As to MGME, the enrichment ratio stood at 13.
Regarding LMNI, the enrichment ratio was at most 0.25.
In the case of NSSL, the enrichment ratio was at most 0.25.
For the variant KSSL, the enrichment ratio is at most 0.25.
On to VRSL, for which the enrichment ratio is at most 0.25.
Then SSSL, with 12.5; and ASSL, with 11.7; and QSSL, with 9.11.
On to SDSL, for which the enrichment ratio was 0.277.
With FSSL, the enrichment ratio is at most 0.25.
With TSSL, the enrichment ratio turned out to be 13.7.
